Screening data as filed in PubChem.
An excerpt weighted towards active compounds, which were near 6% of everything screened.
Tau ThT inhib – tau fibrillization inhibition (ThT binding); 270,000 tested, 2.1% active; recombinant tau K18 P301L, heparin-induced fibrillization, ThT fluorescence; P10636; Potency, µM (highest dose often 57.4 µM), for inactives: at the top dose activity, negative = inhibition, hits mostly inhibitors; note: nearly all actives have a fitted effect of over 55% in size
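K18 P301L tau (15 uM + 0.24 uM Alexa 594-tagged), heparin 20 uM, NaOAc pH 7, 6 h 37 C; ThT 30 uM, 1 h RT, ex 450/em 510 nm.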
Tau fluor cs – counter-screen for tau fibril formation inhibitors | tau K18 P301L (four-repeat tau fragment) Alexa594 fluorescence, heparin fibrillization | Potency, µM (titrated, usually from 57.7 µM), inactives show at the top dose activity change, negative = decrease | 280,000 tested, 0.93% active | AID 1463; note: nearly all actives have a fitted effect of over 55% in size
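Human K18 P301L tau (15 uM unlabeled plus 0.24 uM Alexa 594-labeled, final) in 100 mM sodium acetate pH 7 was mixed with compound and 20 uM heparin and incubated 6 hr at 37 C.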
Sfp inh – inhibitors of Bacillus subtilis Sfp phosphopantetheinyl transferase; Q9F4F7; Biochemical Sfp PPTase activity, qHTS; Potency, µM, inactives show largest response in the series, negative = inhibition, actives largely listed as inhibitors; 310,000 tested, 3.5% active;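 note: the enzyme is Sfp with the accession as filed and its product quenches rhodamine fluorescence; 0% = enzyme reaction without inhibitor and -100% = no enzyme wells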
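Fluorescence-quenching assay: 15 nM Sfp-PPTase preincubated 15 min at room temperature with compound, then 5 uM rhodamine-CoA and 12.5 uM BHQ-2-labelled YbbR peptide added. Fluorescence (ex 525/em 598 nm) read at start and after 30 min; difference gives rate.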
PLK1 PBD inh – PLK1 (human) polo-box domain binding inhibition. 360,000 tested, 2.8% active. Potency, µM, for the others: max response, negative = inhibition, usual class: inhibitors. Plk1 PBD binding of FITC phosphopeptide, fluorescence polarization; note: series mostly up to about 57 µM; nearly all actives have a fitted effect of over 65% in size
Target sequence (P53350 whole entry, looked up, the tested form may be a part): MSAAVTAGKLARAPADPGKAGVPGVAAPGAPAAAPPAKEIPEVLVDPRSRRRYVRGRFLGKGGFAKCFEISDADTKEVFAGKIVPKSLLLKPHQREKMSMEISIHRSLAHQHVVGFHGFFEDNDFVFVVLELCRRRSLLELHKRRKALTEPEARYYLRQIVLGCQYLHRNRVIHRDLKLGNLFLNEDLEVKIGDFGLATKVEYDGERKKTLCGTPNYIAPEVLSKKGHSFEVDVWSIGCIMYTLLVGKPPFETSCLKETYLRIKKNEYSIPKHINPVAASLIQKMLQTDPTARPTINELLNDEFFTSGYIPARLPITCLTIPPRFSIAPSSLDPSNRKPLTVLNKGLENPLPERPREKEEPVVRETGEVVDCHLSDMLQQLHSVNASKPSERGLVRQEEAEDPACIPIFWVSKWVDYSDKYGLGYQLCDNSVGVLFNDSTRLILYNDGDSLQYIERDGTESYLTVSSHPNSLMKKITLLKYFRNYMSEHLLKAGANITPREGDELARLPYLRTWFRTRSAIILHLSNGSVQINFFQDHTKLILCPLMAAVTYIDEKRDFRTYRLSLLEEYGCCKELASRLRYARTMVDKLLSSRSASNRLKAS
Tau FP inhib – tau fibrillization inhibition (FP). P10636. K18 P301L tau heparin fibrillization, Alexa594 FP, 6 h. AID 1468. 280,000 tested, 0.39% active. Potency, µM (doses to about 57.7 µM), for inactives: at the highest dose activity, negative = inhibition, hits mostly inhibitors; note: nearly all actives have a fitted effect of over 55% in size
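FP of Alexa 594-tau after heparin (20 uM) induction. Substrate: human K18 P301L, 15 uM unlabeled, 0.24 uM labeled. Buffer 100 mM sodium acetate pH 7. 6 hr, 37 C.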
VDR inh – blocks the human vitamin D receptor. P11473. VDR-SRC2-3 peptide fluorescence polarization, 2 h. Potency, µM, for inactives: max response, negative = inhibition, usual class: inhibitors. 400,000 tested, 0.93% active. AID 504847
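Two reagent solutions held at 4 deg C in the dark were dispensed, compounds pinned at 23 nl, and the mixture incubated 2 h at room temperature. Read-out: fluorescence polarization of VDR–SRC2-3 peptide binding.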
* marks the source's active call; other numbers are inactive results; [ ] = remark or other dose. Calls come from the whole dose curve; as a rule, active = well fitted curve in the direction sought with a large enough effect; inconclusive = small, poorly fitted or top-dose-only effect, or another doubt; inactive = no such curve, though single readings can be large; an effect the other way counts as inactive or inconclusive. Unless noted, % is set by controls: 0 for no effect and ±100 for the full control effect; potency is the fitted concentration of half-maximal effect.

`CC1=NN(c2ccc(Cl)cc2)C(=O)C1` gave Tau ThT inhib inconclusive, Tau fluor cs -25%, Sfp inh 16%, PLK1 PBD inh 2%, Tau FP inhib -3% and VDR inh inconclusive.
O=C1N=C(N2CCOCC2)S/C1=C/c1ccc(-c2ccc(F)cc2)o1 was read as Tau ThT inhib inconclusive, Tau fluor cs -15%, Sfp inh -4%, PLK1 PBD inh -4%, Tau FP inhib 5% and VDR inh -5%.
`Cc1cc2c(c(SCC(N)=O)n1)C(=O)OC2` gave Tau ThT inhib -2%, Tau fluor cs 5%, Sfp inh 22%, PLK1 PBD inh 30µM*, Tau FP inhib 15% and VDR inh -22%.
Screening Cc1nnc(-c2ccc(Oc3ccc(Cl)cc3)c([N+](=O)[O-])c2)o1 returned Tau ThT inhib -8%, Tau fluor cs -3%, Sfp inh -27%, PLK1 PBD inh 21µM*, Tau FP inhib 4% and VDR inh inconclusive.
O=C(O)CSc1c(-c2ccccc2)c2cc(Cl)ccc2[nH]c1=O was read as Tau ThT inhib 1%, Tau fluor cs 0%, Sfp inh 71µM*, PLK1 PBD inh -24%, Tau FP inhib inconclusive and VDR inh -25%.
`O=C(Nc1ccc(F)c(Cl)c1)c1cccnc1` gave Sfp inh 16%, PLK1 PBD inh 21µM* and VDR inh inconclusive.
Cc1cc(C)n(-c2nc3c(c(=O)[nH]c(=O)n3C)n2CCc2ccccc2)n1 was read as Tau ThT inhib -11%, Tau fluor cs -9%, Sfp inh 3%, PLK1 PBD inh 30µM*, Tau FP inhib 0% and VDR inh -9%.
Screening COc1ccc(NC(=O)CC2Sc3ncnn3C2=O)cc1 (stereo not given) returned Tau ThT inhib inconclusive, Tau fluor cs -11%, Sfp inh 45µM*, PLK1 PBD inh inconclusive, Tau FP inhib 6% and VDR inh -19%.
`CCOc1ccc(-c2nonc2NC(=O)c2oc3cc(Br)ccc3c2C)cc1` gave Tau ThT inhib 16%, Tau fluor cs 2%, Tau FP inhib -10% and VDR inh -3%.
`CCOc1ccc(CC(=O)OCN2C(=O)c3ccccc3C2=O)cc1` gave Tau ThT inhib -7%, Tau fluor cs -10%, Sfp inh 89µM*, PLK1 PBD inh inconclusive, Tau FP inhib 0% and VDR inh 3%.
For COCCn1c(-c2ccc(OC)cc2)nc2oc3cc(OC)ccc3c(=O)c2c1=O the results were Tau ThT inhib -10%, Tau fluor cs -3%, Sfp inh 16%, PLK1 PBD inh 0%, Tau FP inhib 9% and VDR inh 3%.
CC(=O)n1cc(N(C(=O)CCl)c2ccc([N+](=O)[O-])cc2)c2ccccc21 was read as Tau ThT inhib 28µM*, Tau fluor cs inconclusive, Sfp inh 11%, PLK1 PBD inh -24%, Tau FP inhib -7% and VDR inh 22µM*.
Screening CC(=O)O[C@H]1CC(C)(C)C(=C=C/C(C)=C/C=C/C(C)=C/C=C/C=C(C)/C=C/C=C(\C)C(=O)C[C@@]23O[C@]2(C)C[C@@H](O)CC3(C)C)[C@](C)(O)C1 returned Tau ThT inhib 25µM*, Tau fluor cs -10%, Sfp inh -27%, PLK1 PBD inh -16%, Tau FP inhib inconclusive and VDR inh inconclusive.
CCOC(=O)Cc1cnc(NC(=O)CSc2nc(N)cc(=O)[nH]2)s1 was read as Tau ThT inhib 11%, Tau fluor cs 3%, Sfp inh 14%, PLK1 PBD inh 17µM*, Tau FP inhib -6% and VDR inh inconclusive.
`Cc1noc(Cn2c(=O)c3ccccc3n(CC(=O)Nc3ccccc3C(F)(F)F)c2=O)n1` gave Tau ThT inhib 1%, Tau fluor cs -6%, Tau FP inhib 1% and VDR inh -1%.
`CC(=O)C1=C(C)NC(SCC(=O)c2ccc(Cl)cc2)=C(C#N)C1c1ccco1` (stereo not given) gave Tau ThT inhib inconclusive, Tau fluor cs inconclusive, Sfp inh 50µM*, PLK1 PBD inh -5%, Tau FP inhib 13% and VDR inh 19%.
For CSc1ccccc1NC(=O)CN(C)Cc1cccc(Cl)c1 the results were Tau ThT inhib -20%, Tau fluor cs -9%, Sfp inh 32µM*, PLK1 PBD inh -4%, Tau FP inhib 6% and VDR inh -5%.
For Cc1ccc2[nH]c(=O)c(CN(Cc3cccnc3)Cc3nnnn3CCN3CCOCC3)cc2c1 the results were Tau ThT inhib -2%, Tau fluor cs 4%, Sfp inh 8%, PLK1 PBD inh 4.7µM*, Tau FP inhib -1% and VDR inh 3%.
For COc1cccc2sc(N3CCN(C(=O)CCS(=O)(=O)c4ccc(F)cc4)CC3)nc12 the results were Tau ThT inhib inconclusive, Tau fluor cs -8%, Tau FP inhib -2% and VDR inh 8%.
Screening Cc1ccc(/C=C2\SC(=S)N(c3cccnc3)C2=O)o1 returned Tau ThT inhib 16µM*, Tau fluor cs -18%, Sfp inh 50µM*, PLK1 PBD inh -11%, Tau FP inhib inconclusive and VDR inh -3%.
For CCc1c(C)sc(NC(=S)Nc2nc(C)cc(C)n2)c1C(=O)OC the results were Tau ThT inhib -8%, Tau fluor cs -17%, Sfp inh -23%, PLK1 PBD inh 1%, Tau FP inhib -4% and VDR inh -7%.
Screening CN(C)S(=O)(=O)c1ccc(Cl)c(NC(=O)COC(=O)c2ccc(O)cc2)c1 returned Tau ThT inhib -5%, Tau fluor cs -11%, Sfp inh 0%, PLK1 PBD inh 56%, Tau FP inhib 7% and VDR inh -12%.
COc1cccc(NC(=O)C(c2ccccc2)N2CCN(CC(=O)N3CCOCC3)CC2)c1 (stereo not given) was read as PLK1 PBD inh -14% and VDR inh -7%.
Cc1ccc(-n2nnnc2CNC(=O)c2ccc(F)cc2)cc1C was read as Tau ThT inhib 0%, Tau fluor cs 1%, Tau FP inhib -1% and VDR inh 11%.
Screening Cc1cc2c(Nc3cccc(O)c3)ncnc2s1 returned Sfp inh -11%, PLK1 PBD inh -3% and VDR inh 4%.
For CCOC(=O)N1CCN(S(=O)(=O)c2ccc([N+](=O)[O-])cc2)CC1 the results were Tau ThT inhib -1%, Tau fluor cs 0%, Sfp inh 19%, PLK1 PBD inh 1%, Tau FP inhib 6% and VDR inh 0%.
Screening CSc1ccc(N/N=C(/C#N)S(=O)(=O)C(C)(C)C)cc1 returned Tau ThT inhib inconclusive, Tau fluor cs -11%, Sfp inh 1%, PLK1 PBD inh 21µM*, Tau FP inhib 15% and VDR inh -10%.
Screening Oc1ccccc1C(=S)N1CCCCCC1 returned Tau ThT inhib inconclusive, Tau fluor cs -20%, Sfp inh 20%, PLK1 PBD inh inconclusive, Tau FP inhib inconclusive and VDR inh -4%.
`O=[N+]([O-])c1ccc(Sc2nccn2Cc2ccccc2)c([N+](=O)[O-])c1` gave Tau ThT inhib inconclusive, Tau fluor cs inconclusive, Sfp inh -3%, PLK1 PBD inh -12%, Tau FP inhib 9% and VDR inh -27%.
